Shown are actives, neighbours in structure and some others; about 1.2% of the full set was active somewhere.
GLA spleen mod – inhibitors or activators of human alpha-galactosidase in spleen homogenate. AID 2107. human spleen homogenate, 4MU-alpha-Gal fluorescence, 40 min. P06280. Potency, µM (titrated, usually from 80 µM), inactives show at the top dose activity change, negative = inhibition, most hits filed as inhibitors. 0.008% of 240,000 active;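 also: potency is read from the fitted curve at half-maximal effect; 0% = enzyme with vehicle and -100% = no enzyme basal signal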
Target sequence (P06280 32-429 limits assumed): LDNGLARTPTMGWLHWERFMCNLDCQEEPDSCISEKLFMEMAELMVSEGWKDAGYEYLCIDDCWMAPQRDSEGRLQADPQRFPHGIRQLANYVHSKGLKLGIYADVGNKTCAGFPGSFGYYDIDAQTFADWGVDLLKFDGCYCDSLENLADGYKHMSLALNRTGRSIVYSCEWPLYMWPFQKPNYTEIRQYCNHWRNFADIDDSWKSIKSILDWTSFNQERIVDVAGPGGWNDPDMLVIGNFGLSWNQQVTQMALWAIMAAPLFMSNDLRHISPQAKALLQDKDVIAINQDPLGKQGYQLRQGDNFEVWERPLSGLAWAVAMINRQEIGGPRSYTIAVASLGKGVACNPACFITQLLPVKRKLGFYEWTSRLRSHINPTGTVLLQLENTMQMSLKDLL
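Fluorogenic readout (Ex 365/Em 440 nm) of 4-methylumbelliferone released from 1 mM 4-MU-alpha-galactoside by spleen homogenate, 40 min at 37C, pH 5.0. Data normalized to no-enzyme and enzyme controls; Hill-equation AC50 from compound titrations.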
HTT ATP protect – protects HTT-Q103 PC12 cells, measured by ATP; PC12 HTT-Q103 induced, cytoprotection, ATP luminescence, 40 h; Potency, µM (top dose mostly 56.4 µM), for inactives: cytoprotection (ATP increase), hits mostly activators; 0.14% of 230,000 active; also: potency is read from the fitted curve at half-maximal effect; % of control where 0% means no effect; nearly all actives have a fitted effect of over 45% in size
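Compounds were screened for protection of PC12 cells against cell death after tebufenozide induction (100 nM final) of mutant Huntingtin exon 1 (Q103) fused to GFP.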
GLA inh pH 4.5 – inhibitors of human alpha-galactosidase A at pH 4.5 | P06280 | 230,000 tested, under 10 active | purified enzyme, 4-MU-alpha-Gal fluorescence, pH 4.5 | activity change, negative = inhibition, % at 105 µM;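 also: 0% = full activity with enzyme and -100% = basal without enzyme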
HttQ103 aggreg – inhibitors of mutant huntingtin aggregate formation in PC12 cells | PC12 HttQ103-GFP aggregates, Acumen cytometry, 40 h | Potency, µM (top dose mostly 46.1 µM), without a hit: at the highest dose activity change, negative = inhibition, most hits filed as inhibitors | 1.1% of 220,000 active | AID 1688; also: potency is read from the fitted curve at half-maximal effect; % is scaled to controls: 0 for no effect and ±100 for the full control effect; nearly all actives have a fitted effect of over 60% in size
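PC12 cells with ecdysone-inducible HTT exon1 Q103-GFP, induced by 100 nM tebufenozide, given compounds in a concentration series. GFP aggregates (1–25 um, 6 SD above background) counted in lysates by laser-scanning cytometry, 488 nm excitation.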
An asterisk follows results filed as active; [ ] = dose if it differs, or a comment. Calls follow the shape of the dose curve; as a rule, active = well fitted curve in the direction sought with a large enough effect; inconclusive = small, poorly fitted or top-dose-only effect, or another doubt; inactive = no such curve, though single readings can be large; an effect the other way counts as inactive or inconclusive.

For COc1ccc(N2CCn3c2nc2c3c(=O)n(CCCc3ccccc3)c(=O)n2C)c(OC)c1 the results were GLA spleen mod 3%, HTT ATP protect -66%[0.074 µM], GLA inh pH 4.5 -9 and HttQ103 aggreg 11µM*.
Cn1ncc(Oc2ccc([N+](=O)[O-])cc2)c(Cl)c1=O was read as GLA spleen mod 0%, HTT ATP protect -4%[10 µM], GLA inh pH 4.5 -19 and HttQ103 aggreg 7%[9.22 µM].
For NC(=O)CS(=O)(=O)c1nc2ccccc2n1Cc1ccccc1F the results were GLA spleen mod 1%, HTT ATP protect 25µM*, GLA inh pH 4.5 2 and HttQ103 aggreg 16%.
`COc1ccc(C(=O)/C(=C\c2ccco2)N2C=CC=CC2=C(C#N)C#N)cc1` gave GLA spleen mod 4%, HTT ATP protect inconclusive, GLA inh pH 4.5 -24 and HttQ103 aggreg 6.3µM*.
Screening COc1ccc2cc3c(N)nn(C(=O)c4cccc(F)c4)c3nc2c1 returned GLA spleen mod 13%, HTT ATP protect -22%[10 µM], GLA inh pH 4.5 7 and HttQ103 aggreg 1µM*.
`Oc1ccc2cc(SSc3ccc4cc(O)ccc4c3)ccc2c1` gave GLA spleen mod 15% and HTT ATP protect inconclusive.
`Cc1cc(N/N=C/c2ccccc2)nc(NCc2ccccc2)n1` gave GLA spleen mod 5%, HTT ATP protect -22%[10 µM], GLA inh pH 4.5 -3 and HttQ103 aggreg -22%.
`O=P(O)(O)OC(CO)CO` gave GLA spleen mod 4%.
For CN(c1ccccc1)c1ccc(/C=C/[N+](=O)[O-])cc1 the results were GLA spleen mod -6%, HTT ATP protect -32%[10 µM], GLA inh pH 4.5 -6 and HttQ103 aggreg -5%.
CC1=C(CC(=O)c2ccc(Cl)cc2)C(=O)c2ccccc2C1=O was read as GLA spleen mod 9%, HTT ATP protect -152%, GLA inh pH 4.5 -2 and HttQ103 aggreg 3.5µM*.
`CCc1cc(OCCCSc2nc(C)cc(=O)[nH]2)ccc1Cl` gave GLA spleen mod -3%, HTT ATP protect 6%, GLA inh pH 4.5 2 and HttQ103 aggreg 35µM*.
CCCCCCCCCCC(C)=O was read as GLA spleen mod -13%.
CC(C)Cn1c(N)c(C(=O)COC(=O)CC23CC4CC(CC(C4)C2)C3)c(=O)n(C)c1=O was read as GLA spleen mod 7%, HTT ATP protect -8%[10 µM], GLA inh pH 4.5 -15 and HttQ103 aggreg 7.1µM*.
Screening NC(C(=O)O)c1ccc(P(=O)(O)O)cc1 (configuration not stated) returned GLA spleen mod 8% and HTT ATP protect 5%.
COc1ccccc1OCC(=O)/C=C1/N(C)c2ccccc2C1(C)C was read as GLA spleen mod -2%, HTT ATP protect -158%, GLA inh pH 4.5 -6 and HttQ103 aggreg inconclusive.
`CC(C)C(c1nnnn1C1CCCC1)N(C)C1CCCCC1` (configuration not stated) gave GLA spleen mod -3%, HTT ATP protect 31%, GLA inh pH 4.5 -2 and HttQ103 aggreg -8%.
`O=C(COc1ccc(Br)cc1CNCCc1ccccc1)NCc1ccccc1` gave GLA spleen mod 0%, HTT ATP protect -231%, GLA inh pH 4.5 -11 and HttQ103 aggreg 13µM*.
CC(C)(C)CC(C)(C)c1ccc(OCCOCC[N+](C)(C)Cc2ccccc2)cc1 was read as GLA spleen mod 2%, HTT ATP protect -227%, GLA inh pH 4.5 -2 and HttQ103 aggreg 28µM*.
`N=C(N)S[C@H]1c2ccccc2-c2cc([N+](=O)[O-])ccc21` gave HTT ATP protect 18%[10 µM].
`CCOc1ccc(C(=O)N/N=C/c2cccc3cccnc23)cc1` gave GLA spleen mod -4%, HTT ATP protect -64%, GLA inh pH 4.5 3 and HttQ103 aggreg 3.5µM*.
For COC(=O)c1sccc1NC(=O)Cc1ccc(OC)cc1 the results were GLA spleen mod -3%, GLA inh pH 4.5 -2 and HttQ103 aggreg 40µM*.
Screening CCOC(=O)C(C(=O)OCC)C1N=C(N)N=C2Oc3ccccc3N21 (configuration not stated) returned GLA spleen mod -18%, HTT ATP protect 9%[10 µM], GLA inh pH 4.5 5 and HttQ103 aggreg 3.2µM*.
Screening COc1cc([C@@H]2CC(=O)c3c(O)cc(O)cc3O2)ccc1O returned GLA spleen mod 18%.
`CCCCCCc1cc2cc(C(=O)Nc3ccccc3)c(=O)oc2cc1O` gave GLA spleen mod 1%, HTT ATP protect -39%[10 µM], GLA inh pH 4.5 -1 and HttQ103 aggreg 2.2µM*.
For COc1cccc([C@@H]2Oc3ccc(OC)cc3C(=O)[C@H]2OC(=O)NCCOc2ccccc2)c1 the results were GLA spleen mod -11%, HTT ATP protect -9% and GLA inh pH 4.5 -15.
